Luc counter: counter-screen: inhibitors of Kinase-Glo firefly luciferase; Kinase-Glo luciferase, ATP luminescence, 8 min; Potency, µM (doses to about 38.3 µM), without a hit: at the highest dose activity change, negative = inhibition, hits mostly inhibitors; 200,000 tested, 0.28% active; further: on the % scale 0 is the no-effect control and ±100 the full control effect; nearly all actives have a fitted effect of over 60% in size
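Luminescence was the read-out, taken after 8-minute incubation at ambient temperature. Luciferase turned over luciferin with 10 uM ATP in imidazole pH 7.2 buffer containing KCl, MgCl2, Tween 20 and BSA.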
Rab9 promoter act: activators of Rab9 promoter; AID 485297; Huh7 Rab9 promoter-luciferase reporter, luminescence, 24 h; 320,000 tested, 2.8% active; Potency, µM (series often up to 9.22 µM), without a hit: at the highest dose activation, negative = inhibition, actives largely listed as activators; further: % of control where 0% means no effect; nearly all actives have a fitted effect of over 60% in size
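Rab9 promoter-driven luciferase in stably transfected Huh7 cells; 1500 cells/well rested 2 h, exposed to compound in DMSO for 24 h at 37 °C, 5% CO2. Luminescence read 10 min after adding luciferase reagent at ambient temperature.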
NPC1 prom act: NPC1 promoter activation. Huh7 NPC1 promoter luciferase reporter, 24 h. Potency, µM (highest dose often 9.22 µM), without a hit: at the top dose activation, actives largely listed as activators. 320,000 tested, 2.4% active; further: % of control where 0% means no effect; nearly all actives have a fitted effect of over 60% in size
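Readout is luciferase luminescence, reflecting NPC1 promoter activation in stably transfected Huh7 cells after 24 h compound exposure at 37 °C in reduced-serum medium with 10% FBS.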
ELG1 genotox: induces genotoxicity in HEK293T cells with luciferase-tagged ELG1; HEK293T ELG1-luciferase reporter, luminescence, 16 h; Potency, µM (top dose mostly 46 µM), inactives show at the top dose activity change, positive = activation, most hits filed as activators; 330,000 tested, 1.3% active; further: % of control where 0% means no effect; nearly all actives have a fitted effect of over 60% in size
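After overnight (16 hr) compound treatment at 37 °C, ELG1-luciferase HEK293T cells were lysed with ONE-Glo; luminescence quantified 30 min later at room temperature.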
SMN2 splice enh: SMN2 splice variant enhancement. HEK293 SMN2-luciferase splicing reporter, luminescence, 30-36 h. Potency, µM (top dose mostly 46.1 µM), for inactives: top-dose activity change, positive = activation, most hits filed as activators. 210,000 tested, 2.8% active. AID 1458; further: % of control where 0% means no effect; nearly all actives have a fitted effect of over 55% in size
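HEK293 cells carry an SMN2 minigene-luciferase reporter in which exon 7 inclusion puts luciferase in frame. Cells were seeded at 2000 cells/well, attached for 10-12 hours, then exposed to compounds for 30-36 hours at 37C before ONE-Glo luminescence.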
FLuc modulator: counter-screen for miR-21 project: firefly luciferase inhibitors or activators | P08659 | purified FLuc, Km substrates, luminescence inhibition | Potency, µM (series often up to 57.5 µM), without a hit: at the highest dose activity change, negative = inhibition, most hits filed as inhibitors | 360,000 tested, 6.9% active | AID 588342;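 further: plate controls were vehicle for no effect and reference inhibitor for full effect; nearly all actives have a fitted effect of over 55% in size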
Target sequence (P08659 whole entry, looked up): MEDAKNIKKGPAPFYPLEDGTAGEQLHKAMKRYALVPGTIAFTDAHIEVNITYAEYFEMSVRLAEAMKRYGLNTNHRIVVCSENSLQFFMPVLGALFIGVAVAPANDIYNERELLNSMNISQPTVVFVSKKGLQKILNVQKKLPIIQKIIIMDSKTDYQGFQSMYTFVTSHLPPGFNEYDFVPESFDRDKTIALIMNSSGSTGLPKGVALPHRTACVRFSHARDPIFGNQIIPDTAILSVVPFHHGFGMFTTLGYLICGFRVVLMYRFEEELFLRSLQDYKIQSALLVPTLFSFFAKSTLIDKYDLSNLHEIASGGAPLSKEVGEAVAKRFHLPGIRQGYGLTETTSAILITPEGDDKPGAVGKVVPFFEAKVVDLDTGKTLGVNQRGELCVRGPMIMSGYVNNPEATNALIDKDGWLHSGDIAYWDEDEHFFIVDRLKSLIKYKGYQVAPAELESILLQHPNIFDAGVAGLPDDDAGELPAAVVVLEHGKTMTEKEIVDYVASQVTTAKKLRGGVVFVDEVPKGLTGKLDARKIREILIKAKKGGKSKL
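Purified P. pyralis luciferase (10nM final) with 10uM D-luciferin and 10uM ATP (Km levels) in 50mM Tris acetate pH 7.5, 10mM Mg acetate, 0.01% Tween-20, 0.05% BSA; qHTS 6-point titration, ~60 µM downward; luminescence read.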
Numbers without * were called inactive; ? = inconclusive; / = no result given; [ ] = another dose, or the depositor's remark. Rows were chosen to be rich in hits. Some 7.4% of all compounds tested hit in one or more screens of this group. The call rests on the fitted dose curve; in most records, active means well fitted curve in the direction sought with a large enough effect; inconclusive means small, poorly fitted or top-dose-only effect, or another doubt; inactive means no such curve, though single readings can be large; an effect the other way counts as inactive or inconclusive. Potency means the concentration at half of the fitted maximal effect.

SMILES | Luc counter | Rab9 promoter act | NPC1 prom act | ELG1 genotox | SMN2 splice enh | FLuc modulator
COc1ccc2cc3c(N)c(C(=O)NCc4ccco4)sc3nc2c1 | 3% | 2µM* | ? | 15% | 13µM* | 6µM*
O=C(Nc1ccsc1C(=O)N1CCCCCC1)c1ccccc1 | -4% | 5% | -1% | -4% | -16% | 5%
Cc1c(CC(=O)NCCCCCC(=O)O)c(=O)oc2c(C)c3oc4c(c3cc12)CCCC4 | / | 5% | 0% | 1% | / | ?
COc1ccc(C(=O)NCC(=O)OCCCOC(=O)CNC(=O)c2ccc(OC)c(OC)c2)cc1OC | / | -1% | -2% | 5% | / | -1%
O=C(Nc1cccc([N+](=O)[O-])c1)Nc1cccc([N+](=O)[O-])c1 | 0% | -6% | -1% | -17% | -29% | -1%
CCn1c(=O)c2cc(C(=O)N(CCCOC(C)C)Cc3ccco3)sc2c2ccccc21 | / | / | / | / | -7% | -13%
COc1ccc(-c2cc(C(=O)OCC(=O)NC(C)(C)C)c3ccccc3n2)cc1 | 1% | 15% | 10% | -4% | 6% | 12µM*
Cc1ccccc1OCCCn1c(=O)sc2ccccc21 | -7% | ? | ? | 17% | 18µM* | 9.5µM*
CCCCNC(=O)CC1Nc2cc(C)c(C)cc2NC1=O (stereo not given) | / | / | / | / | -15% | 1%
CC1CCCN(C2=NC(=O)/C(=C/c3cn(-c4ccccc4)nc3-c3cccc(S(=O)(=O)N(C)C)c3)S2)C1 (stereo not given) | 0% | 12% | 4% | 1% | 0% | ?
COc1ccc(/C=N/N2C(=N)SCC2=O)cc1 | / | 19% | ? | ? | / | 3.4µM*
N#Cc1ccc2c(c1)C[C@]1(CCCCN3C(=O)c4ccccc4C3=O)Oc3c(c(=O)oc4ccc(F)cc34)C2O1 | / | -5%[1.84 µM] | 3%[1.84 µM] | / | / | 1%[11.5 µM]
COc1ccccc1NC(=O)Nc1c(C)nn(C)c1C | 0% | -7% | 1% | 0% | 5% | 9%
CCC(C)NC(=O)Cn1c(=O)c2cccn2c2ccc(F)cc21 (stereo not given) | / | / | / | / | / | -2%
O=C(c1ccc(Br)o1)N1CCc2ccccc21 | ? | 2.5µM* | 2.2µM* | ? | / | 4.8µM*
COCCn1cnnc1SCC(=O)Nc1ccc(N2CCCCC2)cc1 | / | -1% | 0% | 3% | / | 19µM*
Clc1cccc(CSc2nncn3c2cc2sccc23)c1 | / | / | / | / | / | 6%
COc1cccc(-c2nc(-c3ccccn3)no2)c1OC | -2% | 2.5µM* | 3.5µM* | 9.2µM* | 13µM* | 13µM*
COc1ccc(-n2nc(C(=O)NCC(=O)N3CC(C)CC(C)C3)c3ccccc3c2=O)cc1 (stereo not given) | / | 2% | -1% | -22% | / | 19µM*
COc1cccc(CNS(=O)(=O)c2ccc3c(c2)C(C(C)C)C(=O)N3)c1 (stereo not given) | / | / | / | / | / | -7%
Cn1c(C(=O)N/N=C/c2ccccc2)cc2ccccc21 | / | 2.8µM* | ? | ? | / | 2.7µM*
O=C(/C=C/c1ccccc1Cl)NNC(=O)c1ccncc1 | / | 20% | 2% | 1% | / | 21µM*
O=C(NNc1nc2c(F)cc(F)cc2s1)c1ccccc1 | -1% | -3% | -1% | -1% | 22% | 4%
CC(C)(C)c1cc(C(=O)N/N=C/c2cc3c(cc2Br)OCO3)n[nH]1 | / | -2% | -11% | 1% | / | -6%
COCCNC(=O)Cn1c(=O)c2cccn2c2ccc(F)cc21 | / | / | / | / | / | -1%
SMILES | Luc counter | Rab9 promoter act | NPC1 prom act | ELG1 genotox | SMN2 splice enh | FLuc modulator
Cc1cc(Cc2cc(C)c(N)cc2N)c(N)cc1N | -7%[7.66 µM] | / | / | / | -6%[9.22 µM] | /
O=C(CCS(=O)(=O)c1cccs1)Nc1ccc(C(=O)Nc2cccc(Cl)c2)cc1 | / | / | / | / | ? | -5%
O=C(Nc1ccc(Cl)c(Cl)c1)N1CCC(c2ccccc2)C1 (stereo not given) | / | / | / | / | / | 1.7µM*
COc1cc(N/N=C/c2ccccc2O)ncn1 | -3% | ? | ? | 23µM* | ? | 15µM*
COc1ccc(C)cc1NC(=O)c1ccc2c(c1)nnn2C1CCCC1 | / | / | / | / | / | -18%
O/N=C/c1ccc2cccc(O)c2n1 | / | -4% | 1% | -4% | / | ?
C/C(=N/NC(=O)c1ccc(Cl)s1)c1cccnc1 | / | 3% | 7% | 11% | / | 0%
Oc1ccccc1CNc1ccc(Br)cn1 | 5% | ? | ? | -2% | ? | 9.5µM*
CCOc1ccc(C(=O)Nc2nnc(SCC(=O)NCC3CCCO3)s2)cc1 (stereo not given) | / | ? | 0.1µM* | ? | / | 0.3µM*
Cc1ccc2[nH]c3c(c2c1)CCC3=O | -3% | 0% | 2% | ? | 16% | -2%
O=C(NCCSc1ccccn1)c1ccc(Cl)cc1 | 0% | 0.63µM* | 0.63µM* | ? | 2.2µM* | 3.4µM*
Cc1ccc(NC(=O)Nc2ccc3c(c2)nc(C)n3C)cc1C | 0% | 0.63µM* | 1.3µM* | ? | / | 2.7µM*
COc1ccc(-c2cc(C(=O)N3CCN(c4ccccc4O)CC3)c3ccccc3n2)cc1 | / | 2µM* | 3.2µM* | 0% | / | 0.67µM*
Cc1ccc(CCNC(=O)c2ccc3c(c2)nc2n3CCOC2)cc1 | / | / | / | / | / | -18%
CCCOc1ccc(C(=O)Nc2ccc(C)cc2[N+](=O)[O-])cc1 | -2% | ? | ? | 3% | -15% | -10%
O=C(Nc1nc(-c2cccs2)cs1)C1=COCCO1 | -1% | ? | ? | ? | 13µM* | 12µM*
CC(=O)c1ccc(N2CCN(S(=O)(=O)c3cc(-c4onc(C)c4C)ccc3C)CC2)cc1 | / | / | / | / | / | 2%
Cc1cccc(Nc2nnc(SCc3cc(=O)n4cc(C)ccc4n3)s2)c1 | 2% | 0% | -1% | -11% | -10% | -5%
O=C1/C(=C/c2cccc([N+](=O)[O-])c2)Oc2cc(O)ccc21 | / | 3% | 13% | 0% | / | ?
O=[N+]([O-])c1ccccc1NC(=S)N/N=C/c1ccc(O)c(O)c1 | 2% | ? | ? | 3.7µM* | / | 19µM*
COc1ccc(CCNC(=O)CCc2c(C)c3cc4c(C)c(C)oc4cc3oc2=O)cc1OC | / | / | / | / | 7% | -3%
Cc1ccsc1/C=N/Nc1nc(=O)[nH]nc1C | 4.5µM* | 2.8µM* | ? | ? | 18µM* | ?
CCCOc1ccc(-c2nc(OC)c3ccccc3n2)cc1 | -6% | 3% | 19% | 5% | -10% | 13µM*
